# In PubChem BioAssay (NCI):
# The panel holds about 83,000 compounds, 20% with a hit somewhere; the sample as a whole holds those more often.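 Negative percent growth values reflect cell death: -40 means 40% of the cells present at the start died, and -100 means all died.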 Unmarked numbers belong to inactive results. The source made the active and inactive calls. The calls were made as follows: active = growth percent below 10; inactive = the rest.
# How the values were obtained:
# Assay in all cases: NCI-60 one-dose screen, 48 h (100 = growth as untreated, 0 = no growth, -100 = all killed)
# Settings in all cases: 10 µM unless noted
# [1] = system: NCI-H23 lung
# [2] = system: NCI-H226 lung
# [3] = system: NCI-H322M lung
# [4] = system: HOP-62 NSCLC
# [5] = system: NCI-H460 lung
# [6] = system: HOP-92 NSCLC
# [7] = system: NCI-H522 lung
# [8] = system: A549/ATCC NSCLC
# [9] = system: 786-0 renal
# [10] = system: COLO 205 colon
Compound,growth [1],growth [2],growth [3],growth [4],growth [5],growth [6],growth [7],growth [8],growth [9],growth [10]
CCNCCNc1cc(-c2ccc(C(F)(F)F)cc2)c(C#N)c2nc3ccccc3n12,-83.7% (active),-66.1% (active),-56.2% (active),-67.7% (active),-81.4% (active),-81.2% (active),-69% (active),-76.4% (active),-96.2% (active),-80.4% (active)
C#CCOC(=O)/C=C/c1cn(-c2ccccc2)nc1-c1ccc(OC)cc1,89.1%,81.6%,99.4%,93%,95.1%,60.8%,50%,77.5%,98.9%,121%
COC1=CC(c2ccc[nH]2)=N/C1=C\c1[nH]c(C)c(CC(=O)NCc2ccccc2)c1C,23.9%,28.8%,42.7%,20.6%,10.9%,-7.96% (active),17%,18.1%,-42.7% (active),1.08% (active)
COc1ccc2c(c1)c(-c1nc(-c3c[nH]c4ccncc34)cs1)cn2C,46.3%,48.7%,-31% (active),-82.7% (active),-78.2% (active),35.8%,-71.3% (active),-85.9% (active),-91.6% (active),-81.7% (active)
CC/C=C\C[C@H](O)C/C=C1/C(=O)C=C[C@@H]1C/C=C\CCCC(=O)N(C)C,-27% (active),-51.3% (active),18.3%,-40.2% (active),-26.3% (active),-4.76% (active),-88.2% (active),-35.6% (active),-66.2% (active),-58.6% (active)
O=C(CN1C(=O)NC2NC(=O)NC21)N/N=C/c1ccccc1[N+](=O)[O-] (stereo not given),106%,87.6%,106%,103%,108%,115%,96.5%,110%,101%,120%
C=C1C(=O)O[C@H]2[C@H]1CC/C(COC(=O)c1cc3ccccc3s1)=C\CC[C@@]1(C)O[C@@H]21,-46.4% (active),-51.1% (active),-25.8% (active),-61.6% (active),-57.3% (active),-74.4% (active),-70.1% (active),-51.1% (active),-83.4% (active),-71.3% (active)
Clc1ccc(/C=N\N=C\c2ccc(Cl)c(Cl)c2)cc1Cl,84.9%,104%,102%,95.8%,47.1%,88.6%,77.4%,87.2%,97.3%,90.8%
O=C1c2c(c3c4ccccc4[nH]c3c3ccc4ccccc4c23)C(=O)N1CCN1CCNCC1,72.4%,76%,89.2%,61.3%,-69.2% (active),78.3%,66.2%,-21% (active),79.7%,79.1%
Cc1ccc(Nn2c(SCC(=O)Nc3nc(-c4ccccc4)cs3)nc(C)c2C)cc1,39.4%,46.3%,96%,73.1%,78.1%,59.9%,49.7%,46.3%,82.3%,27.1%
Cc1sc2nc(NCCc3c[nH]c4ccc(Cl)cc34)[nH]c(=O)c2c1C,61.6%,70.6%,61.2%,34.7%,18.6%,46%,-23.9% (active),0.107% (active),56.5%,22.3%
C=C(C)[C@@H]1CC[C@]2(C(=O)N3CCOCC3)CC[C@]3(C)[C@H](CC[C@@H]4[C@@]5(C)C/C(=C/c6ccncc6)C(=O)C(C)(C)[C@@H]5CC[C@]43C)[C@@H]12,61.7%,42.9%,86.8%,80.8%,49.7%,39.5%,50.3%,42.4%,76.4%,51.5%
O=C(/C=C/c1cccc(Cl)c1)c1cccc(OCCCOc2cccc(C(=O)/C=C/c3cccc(Cl)c3)c2)c1,89.2%,96.3%,106%,102%,103%,66.8%,87.4%,100%,98.8%,106%
Nc1ncnc2c1C(c1ccc(Br)cc1)c1sc3c(F)cccc3c1O2 (stereo not given),88.5%,81.5%,95.9%,90.1%,92.1%,91.7%,84.2%,99.3%,99.9%,106%
O=C(NNC(=O)c1ccc(NC(=O)c2ccccn2)cc1)Nc1ccc([N+](=O)[O-])cc1,106%,94.2%,95.7%,96.1%,107%,96.7%,100%,100%,96.5%,114%
COc1cc(/C=C/C(=O)c2ccc(F)cc2)ccc1OCCCCOc1ccc(/C=C/C(=O)c2c(C)nc3ccccc3c2C)cc1OC,74.9%,69.4%,103%,90.2%,104%,84.5%,59.1%,76.9%,86.7%,119%
COc1ccc(/C=N/C2=C(C#N)C(c3ccccc3)c3ccc4ccccc4c3O2)cc1 (stereo not given),29.9%,51.5%,43.7%,22%,8.64% (active),41.4%,-7.09% (active),16.8%,24.4%,-26.3% (active)
CCCCC1=C(P(=O)(O)O)N[C@H](C(=O)O)CS1,97.5%,95.5%,73.8%,89.4%,107%,89.5%,83.2%,92%,95.1%,108%
Cc1c2cnccc2c(C)c2c1c1cc(C#N)ccc1n2C,-37.4% (active),-18.6% (active),-16% (active),-25.5% (active),-19.7% (active),-12.1% (active),-71% (active),-19.8% (active),-16.1% (active),-37.2% (active)
